These results are taken from PubChem BioAssay.

Calls of active or inactive are those of the source.

A short description of assay [1]: small molecules captured by biotinylated probe aFSTL3 – biochemical, small-molecule microarray, fluorescence 635/667, stem cell growth factor project, primary screen (AID 1064).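 Further: measures binding of the biotinylated anti-FSTL3 antibody to printed compounds.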 To be noted: higher = more signal.
The nature of assay [2]: binders from COS7 lysate, DM2A8 probe, primary screen, torsin A project, cell lysate, small-molecule microarray, fluorescence 635/667 (AID 1065). To be noted: higher = more signal, COS7 lysate expressing mutant human TOR1A.
The nature of assay [3]: small molecules captured by biotinylated probe aFGF2 – biochemical, small-molecule microarray, fluorescence 635/667, stem cell growth factor project, primary screen (AID 1067).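 Further: measures binding of biotinylated aFGF2 protein to printed compounds on slides; z-score merges feature fluorescence and signal-to-noise across triplicate slides.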 The following applies: higher = more signal.
Assay [4] is described as follows: small molecules captured by biotinylated probe aFGF10 – biochemical, small-molecule microarray, fluorescence 635/667, stem cell growth factor project, primary screen (AID 1071).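 Further: score merges 667 nm spot intensity and signal to noise from triplicate slides.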 To be noted: higher = more signal.
The target of assay [5] is Neurogenic locus notch homolog protein 2 (Homo sapiens) (UniProt Q04721). The assay can be described thus: small molecules binding Notch2 protein – biochemical, small-molecule microarray, 635 nm fluorescence, stem cell growth factors, primary screen (AID 1073). To be noted: higher = more signal.
Assay [6] addresses Pro-neuregulin-1, membrane-bound isoform (Homo sapiens) (UniProt Q02297). The assay can be described thus: small molecules binding neuregulin-1 protein – biochemical, small-molecule microarray, fluorescence 635/667, psychiatric disease protein project, primary screen (AID 1075).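 Further: score combines 667 nm spot fluorescence with signal to noise.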 To be noted: NRG1 binding, 635 nm fluorescence, higher = more signal.
In assay [7] the test system is Neuregulin-1 EGF-like domain. The assay can be described thus: small molecules binding NRG1 EGF domain – biochemical, small-molecule microarray, 635 nm fluorescence, primary screen (AID 1081).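 Further: binding of the protein to compounds printed on small-molecule microarray slides.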 To be noted: higher = more signal.
Assay [8] in a line: FRG1 expression reporter modulators in myotubes – cell-based, C2C12 myotubes, firefly/Renilla luciferase, luminescence, FRG1 inhibition for FSHD, primary screen (AID 1084). The following applies: FRG1 promoter luciferase, higher = more signal, called active from +8 up or from −8 down.
The nature of assay [9]: small molecules captured by biotinylated probe aFST – biochemical, small-molecule microarray, fluorescence 635/667, stem cell growth factor project, primary screen (AID 1086).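 Further: score merges 667 nm fluorescence with signal-to-noise of each printed compound spot.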 To be noted: higher = more signal.
Assay [10] is described as follows: binders of probe aHhip on microarray, primary screen, stem cell growth factor project, biochemical, small-molecule microarray, fluorescence 635/667 (AID 1087).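 Further: score merges spot fluorescence at 667nm with spot signal to noise ratio.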 To be noted: higher = more signal.
Assay [11] has as its system PRMT1 (protein arginine N-methyltransferase 1). The assay can be described thus: small molecules binding arginine methyltransferase PRMT1 – biochemical, small-molecule microarray, 635 nm fluorescence, primary screen (AID 1088).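 Further: binding of Prmt1 protein to compounds spotted on small-molecule microarray slides.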 To be noted: higher = more signal.
Assay [12] is described as follows: growth effects on S. cerevisiae YJM789 – YJM789 clinical isolate, OD600, 24 h, basal, primary screen (AID 1089).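 Further: growth of clinical yeast isolate S. cerevisiae YJM 789 seeded 1000 cells per well; test concentration not given here.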 To be noted: higher = more signal, called active from +8 up or from −8 down.
A short description of assay [13]: S. pombe growth modifiers, basal conditions – strain 972, OD600, 24 h, no modulator, primary screen (AID 1090).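 Further: basal condition with compound alone and no growth modifier present; test concentration not given here.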 To be noted: S. pombe 972 growth, higher = more signal, called active from +8 up or from −8 down.
Assay [14] is described as follows: budding yeast growth modifiers under rapamycin – strain BY4716, OD600, 96 h, primary screen (AID 1091). Further: test concentration not given here. To be noted: S. cerevisiae BY4716 + rapamycin, higher = more signal, called active from +8 up or from −8 down.
The target in assay [15] is Torsin-1A-interacting protein 2 (Homo sapiens) (UniProt Q8NFQ8). The assay can be described thus: small molecules binding lysate-expressed LULL1 – cell lysate, human LULL1 lysate, 635/667 nm fluorescence, primary screen (AID 1092).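 Further: probe is lysate of COS7 cells overexpressing human LULL1; score merges per-feature 667 nm fluorescence with signal-to-noise.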 The following applies: small-molecule microarray, hLULL1 lysate binding, 635 nm fluorescence; higher = more signal.
Sequence of Torsin-1A-interacting protein 2 (Homo sapiens) (Q8NFQ8 whole entry, looked up): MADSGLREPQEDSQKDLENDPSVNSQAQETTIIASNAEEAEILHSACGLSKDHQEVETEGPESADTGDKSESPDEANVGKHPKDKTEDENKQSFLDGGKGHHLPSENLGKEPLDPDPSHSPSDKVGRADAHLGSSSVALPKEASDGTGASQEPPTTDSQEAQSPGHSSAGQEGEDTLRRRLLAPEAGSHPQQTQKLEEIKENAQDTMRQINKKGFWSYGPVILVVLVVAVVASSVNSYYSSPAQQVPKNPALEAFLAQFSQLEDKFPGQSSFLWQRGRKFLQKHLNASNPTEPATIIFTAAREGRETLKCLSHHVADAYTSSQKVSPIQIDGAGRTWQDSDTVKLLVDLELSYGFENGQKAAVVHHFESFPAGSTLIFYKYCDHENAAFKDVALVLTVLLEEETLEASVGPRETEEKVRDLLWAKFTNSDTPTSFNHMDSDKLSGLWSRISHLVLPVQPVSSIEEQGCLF
Assay [16] is described as follows: optical density change of DRC41 E. coli – strain DRC41, OD650, 24 h, E. coli filamentation project, primary screen (AID 1093).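 Further: MC1000 strain lacking acrAB efflux and sulA so SOS filamentation is blocked; test concentration not given here.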 To be noted: E. coli DRC41 growth, higher = more signal, called active from +8 up or from −8 down.
Assay [17] can be described thus: probe aLefty2 binding to arrayed compounds – biochemical, biotinylated probe, 635/667 nm fluorescence, primary screen (AID 1094).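 Further: score merges spot fluorescence near 667 nm with spot signal-to-noise ratio.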 The following applies: small-molecule microarray, higher = more signal.
For assay [18], the system named is Noggin (protein binding on small-molecule microarray). The assay can be described thus: small molecules binding Noggin protein – biochemical, 635/667 nm fluorescence, primary screen (AID 1095).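 Further: score merges 667 nm feature fluorescence with signal to noise over triplicate slides.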 To be noted: 635 nm fluorescence, higher = more signal.
Assay [19] concerns the target Neurogenic locus notch homolog protein 3 (Homo sapiens) (UniProt Q9UM47). The assay can be described thus: small molecules binding NOTCH3 protein – biochemical, 635/667 nm fluorescence, primary screen (AID 1096). To be noted: small-molecule microarray, 635 nm fluorescence, higher = more signal.
Assay [20] in a line: probe aEGFR binding to arrayed compounds – biochemical, biotinylated probe, 635/667 nm fluorescence, primary screen (AID 1097).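 Further: probe is a biotinylated anti-EGFR antibody binding compounds printed on slides; score combines fluorescence near 667 nm and signal to noise of each spot.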 The following applies: small-molecule microarray, higher = more signal.

Sequence of Neurogenic locus notch homolog protein 3 (Homo sapiens) (Q9UM47 whole entry, looked up): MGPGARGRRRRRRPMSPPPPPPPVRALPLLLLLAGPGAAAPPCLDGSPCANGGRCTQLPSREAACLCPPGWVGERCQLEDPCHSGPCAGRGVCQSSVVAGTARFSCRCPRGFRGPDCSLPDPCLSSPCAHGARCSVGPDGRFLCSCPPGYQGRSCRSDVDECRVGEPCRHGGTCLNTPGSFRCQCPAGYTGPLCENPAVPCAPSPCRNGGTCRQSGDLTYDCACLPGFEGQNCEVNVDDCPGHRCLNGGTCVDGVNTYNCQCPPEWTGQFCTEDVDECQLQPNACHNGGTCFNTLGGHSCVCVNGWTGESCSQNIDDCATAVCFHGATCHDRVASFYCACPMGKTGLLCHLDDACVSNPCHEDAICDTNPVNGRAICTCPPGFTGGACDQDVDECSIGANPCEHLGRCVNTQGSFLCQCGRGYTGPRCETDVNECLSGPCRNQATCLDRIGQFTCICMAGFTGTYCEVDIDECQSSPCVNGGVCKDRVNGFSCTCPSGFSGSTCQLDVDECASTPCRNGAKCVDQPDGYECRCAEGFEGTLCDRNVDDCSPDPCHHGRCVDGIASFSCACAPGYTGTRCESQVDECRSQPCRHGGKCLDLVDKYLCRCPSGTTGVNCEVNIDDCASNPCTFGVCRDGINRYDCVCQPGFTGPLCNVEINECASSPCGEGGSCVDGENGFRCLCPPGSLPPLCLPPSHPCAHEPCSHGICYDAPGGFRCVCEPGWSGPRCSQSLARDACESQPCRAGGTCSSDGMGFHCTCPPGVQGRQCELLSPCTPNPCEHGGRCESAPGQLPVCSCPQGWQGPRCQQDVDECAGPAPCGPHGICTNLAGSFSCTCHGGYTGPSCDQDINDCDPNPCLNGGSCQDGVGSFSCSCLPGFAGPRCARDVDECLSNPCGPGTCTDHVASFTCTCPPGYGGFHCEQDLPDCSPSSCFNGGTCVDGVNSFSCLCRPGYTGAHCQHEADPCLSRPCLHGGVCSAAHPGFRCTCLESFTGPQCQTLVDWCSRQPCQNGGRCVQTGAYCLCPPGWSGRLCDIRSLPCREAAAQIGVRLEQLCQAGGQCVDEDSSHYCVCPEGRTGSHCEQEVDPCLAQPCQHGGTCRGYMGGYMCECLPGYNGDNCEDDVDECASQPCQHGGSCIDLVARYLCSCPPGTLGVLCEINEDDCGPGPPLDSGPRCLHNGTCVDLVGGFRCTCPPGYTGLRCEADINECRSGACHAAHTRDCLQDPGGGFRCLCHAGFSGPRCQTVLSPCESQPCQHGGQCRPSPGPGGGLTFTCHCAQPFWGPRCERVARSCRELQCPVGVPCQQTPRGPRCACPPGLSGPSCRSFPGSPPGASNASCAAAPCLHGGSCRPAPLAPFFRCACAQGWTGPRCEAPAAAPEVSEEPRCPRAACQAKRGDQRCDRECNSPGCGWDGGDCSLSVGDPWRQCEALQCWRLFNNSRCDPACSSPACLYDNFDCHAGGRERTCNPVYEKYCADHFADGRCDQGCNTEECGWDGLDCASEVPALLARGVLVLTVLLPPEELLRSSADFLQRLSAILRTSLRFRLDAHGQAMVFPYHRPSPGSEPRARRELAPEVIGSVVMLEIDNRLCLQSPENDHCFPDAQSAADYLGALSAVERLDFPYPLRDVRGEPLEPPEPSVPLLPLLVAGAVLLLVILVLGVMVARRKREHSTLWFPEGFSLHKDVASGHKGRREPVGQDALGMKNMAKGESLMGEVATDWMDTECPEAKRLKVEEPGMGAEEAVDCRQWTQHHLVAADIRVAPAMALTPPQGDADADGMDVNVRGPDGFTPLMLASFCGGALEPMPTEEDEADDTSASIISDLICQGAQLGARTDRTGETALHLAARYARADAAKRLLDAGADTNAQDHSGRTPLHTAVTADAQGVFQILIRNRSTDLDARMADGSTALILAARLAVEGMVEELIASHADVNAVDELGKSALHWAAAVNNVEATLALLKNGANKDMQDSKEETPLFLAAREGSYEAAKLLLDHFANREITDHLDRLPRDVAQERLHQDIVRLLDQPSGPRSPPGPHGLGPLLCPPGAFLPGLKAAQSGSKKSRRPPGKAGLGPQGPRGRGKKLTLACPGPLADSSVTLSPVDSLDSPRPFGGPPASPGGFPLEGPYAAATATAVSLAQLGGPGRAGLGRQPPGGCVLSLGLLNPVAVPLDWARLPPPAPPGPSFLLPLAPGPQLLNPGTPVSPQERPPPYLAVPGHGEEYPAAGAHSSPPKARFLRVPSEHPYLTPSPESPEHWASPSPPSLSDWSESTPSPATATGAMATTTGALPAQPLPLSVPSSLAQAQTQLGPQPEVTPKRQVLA
Sequence of Pro-neuregulin-1, membrane-bound isoform (Homo sapiens) (Q02297 whole entry, looked up, the tested form may be a part, canonical isoform): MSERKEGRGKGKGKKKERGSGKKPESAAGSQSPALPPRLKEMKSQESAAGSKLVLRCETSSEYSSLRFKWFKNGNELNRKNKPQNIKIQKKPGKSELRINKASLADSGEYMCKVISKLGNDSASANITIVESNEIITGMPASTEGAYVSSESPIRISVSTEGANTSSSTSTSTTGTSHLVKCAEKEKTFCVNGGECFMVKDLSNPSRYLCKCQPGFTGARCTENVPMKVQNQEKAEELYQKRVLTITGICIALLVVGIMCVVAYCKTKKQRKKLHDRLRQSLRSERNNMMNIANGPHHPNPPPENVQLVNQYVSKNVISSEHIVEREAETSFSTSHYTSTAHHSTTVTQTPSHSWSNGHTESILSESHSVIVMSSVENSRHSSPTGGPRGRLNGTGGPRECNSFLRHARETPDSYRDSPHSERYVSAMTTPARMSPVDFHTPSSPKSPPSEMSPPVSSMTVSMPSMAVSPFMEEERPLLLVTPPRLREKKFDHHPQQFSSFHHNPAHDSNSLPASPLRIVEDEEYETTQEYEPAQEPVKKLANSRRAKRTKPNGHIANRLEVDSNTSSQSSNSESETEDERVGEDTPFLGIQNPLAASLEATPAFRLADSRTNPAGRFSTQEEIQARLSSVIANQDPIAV

`C=C(C)C1CCC(C(O)C2C=CC3C(=O)N(C)C(=O)C3N2Nc2cc(OC)c(OC)c(OC)c2)CC1` (stereo not given): the composite z-score in assay [1] came out at 0.735; in assay [2], 0.287; in assay [3], 0.115; in assay [4], 0.334; in [5] it was 1.57; in assay [6], 1.97. The composite z-score was 1.29 in [7]; 1.07 in assay [9]; -0.0296 in [10]; 1.51 in [11]; 3.28 in [15]; 0.0361 in assay [17]. Also, the figures for the composite z-score in [18], in [19] and in assay [20] were 0.205, 1.02 and 0.0763, respectively. For the same molecule, the z-score in assay [8] was 1.12 (inactive); in [12], 0.367 (inactive); in [13], 0.458 (inactive); in [14], 0.0769 (inactive); in assay [16], -1.37 (inactive).
As to `COCC1C2CC[C@H]3C(OCc4ccc(OC)cc4)OC[C@]4(C)[C@H]3C2=C(CN4C(=O)OC(C)(C)C)[C@H](C)C1COC` (stereo not given in full), the composite z-score in [1] was -0.163; in assay [2], 0.0867; in [3], 0.142; in [4] it was 1.09; in assay [5], 1.72; in assay [6], 1.73. Also, the composite z-score is 1.18 in assay [7]; 0.993 in [9]; -0.164 in assay [10]; 1.57 in [11]; 3.78 in [15]; 0.0359 in [17]. The figures for the composite z-score in assay [18], in assay [19] and in assay [20] were 0.372, 1.05 and -0.0656, respectively. The z-score in assay [8] was -0.31 (inactive); in [12], -1.23 (inactive); in assay [13], -1.18 (inactive); in [14], -0.444 (inactive); in [16], -1.22 (inactive).
For `COCCOC(=O)N1C(=O)[C@@]2(c3ccccc31)[C@H](c1ccccc1OCCO)N1[C@H](c3ccccc3)[C@H](c3ccccc3)OC(=O)[C@H]1[C@@H]2C(N)=O`, the composite z-score in assay [1] was -0.299; in assay [2] it was 0.692; in assay [3], -0.0015; in assay [4], 0.725; in assay [5], 1.23; in assay [6] it was 0.133. Also, the composite z-score in assay [7] is 1.3; in assay [9], 0.971; in assay [10] it was -0.0645; in assay [11], 1.56; in assay [15], 2.89; in assay [17] it was 0.198. Moreover, the composite z-score in assay [18] is 0.463; in assay [19] it was 1.08; in [20] it was 0.0258. In addition, the z-score is -2.08 (inactive) in [8]; 1.83 (inactive) in assay [12]; 1.54 (inactive) in assay [13]; 3.59 (inactive) in [14]; 0.0834 (inactive) in [16].
Consider `O=C1C2C=CC(C(O)c3ccco3)N(Nc3ccccc3)C2C(=O)N1c1ccccc1` (stereo not given), for which the composite z-score in assay [1] is 0.76; in assay [2], -0.79; in [3], -0.0767; in assay [4], -0.216; in assay [5], -0.331; in assay [6] it was 0.944. Besides, the composite z-score in assay [7] is 1.08; in [9], 0.225; in assay [10], -0.134; in assay [11], -0.182; in [15], 1.13; in [17] it was -0.147. Moreover, the composite z-score was -0.569 in [18], 0.504 in assay [19] and -0.192 in assay [20]. For the same molecule, the z-score is 0.64 (inactive) in assay [8]; 0.928 (inactive) in assay [12]; 0.0851 (inactive) in [13]; 0.662 (inactive) in assay [14]; -0.353 (inactive) in assay [16].
For `[N-]=[N+]=Nc1ccccc1C[C@]1(C(=O)O)N=C(c2ccc(OCCCO)cc2)O[C@H]1c1ccccc1`, the composite z-score in assay [1] was 0.0867; in assay [2], 0.444; in assay [3], -0.0785; in assay [4], 0.743; in assay [5], 0.448; in assay [6] it was 1.94. In addition, the composite z-score in assay [7] was 1.21; in assay [9] it was 0.834; in assay [10] it was -0.199; in assay [11], 1.34; in assay [15] it was 3.11; in assay [17] it was 0.0116. For the same molecule, the composite z-score was -0.0597 in [18], 0.703 in assay [19] and -0.0828 in assay [20]. Also, the z-score in assay [8] is -1.4 (inactive); in assay [12], 3.9 (inactive); in assay [13], 0.888 (inactive); in assay [14], 0.712 (inactive); in assay [16], 0.464 (inactive).
